Values joined by “and” are separate entries in the source; they are usually repeats but may differ in a detail not shown here. Identical values can stand only once. Results filed as inconclusive are left out. Where a call stands in place of a potency, no number is given. Some compounds were tested as several samples or in several runs, with calls that do not always agree. Active and inactive are the calls of the source. Unless noted, the call rests on the fitted dose curve; in most records, active means well fitted curve in the direction sought with a large enough effect in the repeat runs; inconclusive means weak or mixed curves; inactive means no such curve, though single readings can be large; an effect the other way counts as inactive or inconclusive.
Legend:
[1] = qHTS assay to identify small molecule antagonists of the estrogen related receptor (ERR) signaling pathway from Tox21 library - cell viability counter screen (AID 1224834); further: nearly all actives have a fitted effect of over 30% in size; further: potency means the concentration at half of the fitted maximal effect
Method in brief: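 Counter screen run in ERR cells (2,000 cells/well): cells pre-incubated 6 h, then treated with compounds for 17.5 h at 37 C. Fluorescence was read 30 min after CellTiter-Fluor addition.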

[2] = target: Luciferin 4-monooxygenase (Photinus pyralis) (UniProt P08659); test: qHTS assay to identify small molecule inhibitors of firefly luciferase (AID 1224835); further: nearly all actives have a fitted effect of over 25% in size; further: potency means the concentration at half of the fitted maximal effect
Chain of Luciferin 4-monooxygenase (Photinus pyralis) (P08659 whole entry, looked up): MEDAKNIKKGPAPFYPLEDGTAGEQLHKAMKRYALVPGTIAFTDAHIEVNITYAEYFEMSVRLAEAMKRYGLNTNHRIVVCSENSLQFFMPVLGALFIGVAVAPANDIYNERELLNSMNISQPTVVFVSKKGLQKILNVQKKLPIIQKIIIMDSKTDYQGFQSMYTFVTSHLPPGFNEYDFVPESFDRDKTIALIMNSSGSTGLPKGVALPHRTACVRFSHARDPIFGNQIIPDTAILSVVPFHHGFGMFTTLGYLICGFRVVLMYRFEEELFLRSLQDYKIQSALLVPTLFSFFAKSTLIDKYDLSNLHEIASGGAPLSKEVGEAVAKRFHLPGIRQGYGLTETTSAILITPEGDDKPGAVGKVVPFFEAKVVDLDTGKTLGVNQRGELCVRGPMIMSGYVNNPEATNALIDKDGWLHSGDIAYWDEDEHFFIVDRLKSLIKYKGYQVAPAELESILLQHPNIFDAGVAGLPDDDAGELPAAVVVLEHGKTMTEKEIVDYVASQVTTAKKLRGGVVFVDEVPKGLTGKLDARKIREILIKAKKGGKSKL
Method in brief: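 Quantitative HTS format; KM concentrations of both substrates. Purified P. pyralis FLuc activity quantified from luminescence images.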

[3] = qHTS assay to identify small molecule agonists of the constitutive androstane receptor (CAR) signaling pathway - cell viability counter screen (AID 1224836); further: nearly all actives have a fitted effect of over 45% in size; further: potency means the concentration at half of the fitted maximal effect
Method in brief: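 23 h treatment, 37 C, 5% CO2. Cell line: HepG2 stably expressing hCAR with a CYP2B6-2.2kb construct. Co-treatment: PK11195, 0.75 uM final. Read-out: CellTiter-Fluor fluorescence intensity.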

[4] = qHTS assay to identify small molecule antagonists of the constitutive androstane receptor (CAR) signaling pathway - cell viability counter screen (AID 1224837); further: nearly all actives have a fitted effect of over 45% in size
Method in brief: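 CITCO at 50 nM final was added alongside compounds (15 concentrations) to double-stable hCAR/CYP2B6-2.2kb HepG2 cells. Following 23 hr at 37 C, cell viability was quantified by CellTiter-Fluor fluorescence intensity.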

[5] = target: Nuclear receptor subfamily 1 group I member 3 (Homo sapiens) (UniProt Q14994); test: qHTS assay to identify small molecule antagonists of the constitutive androstane receptor (CAR) signaling pathway (AID 1224838); further: nearly all actives have a fitted effect of over 40% in size
Chain of Nuclear receptor subfamily 1 group I member 3 (Homo sapiens) (Q14994 whole entry, looked up): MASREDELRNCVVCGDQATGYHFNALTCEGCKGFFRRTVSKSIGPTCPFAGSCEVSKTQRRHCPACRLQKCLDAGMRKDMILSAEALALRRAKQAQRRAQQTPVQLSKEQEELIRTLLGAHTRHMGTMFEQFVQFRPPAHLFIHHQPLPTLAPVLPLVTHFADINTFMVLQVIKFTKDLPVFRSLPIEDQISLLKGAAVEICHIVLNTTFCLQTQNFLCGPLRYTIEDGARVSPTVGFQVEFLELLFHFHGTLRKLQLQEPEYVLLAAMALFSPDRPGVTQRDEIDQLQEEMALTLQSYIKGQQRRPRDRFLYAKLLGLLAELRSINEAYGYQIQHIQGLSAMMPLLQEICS
Method in brief: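 Inhibition of CITCO-driven (50 nM final) CYP2B6 reporter expression is measured in HepG2 cells stably carrying hCAR. Fifteen compound concentrations are applied for 24 h at 37 C, followed by luciferase luminescence.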

[6] = target: Nuclear receptor subfamily 1 group I member 3 (Homo sapiens) (UniProt Q14994); test: qHTS assay to identify small molecule agonists of the constitutive androstane receptor (CAR) signaling pathway (AID 1224839); further: nearly all actives have a fitted effect of over 15% in size; further: potency means the concentration at half of the fitted maximal effect
Method in brief: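 Compounds tested at 15 concentrations on HepG2 cells stably harbouring hCAR and CYP2B6-2.2kb reporter constructs, co-treated with PK11195 (0.75 uM final), 24 h at 37 C; luminescent reporter signal quantified.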

[7] = qHTS assay to identify small molecule antagonists of the estrogen related receptor signaling pathway with the pleiotropic PPARgamma coactivator (PGC) from Tox21 10K library - cell viability counter screen (AID 1224840; active means well fitted cell-killing curve with a large enough effect in the repeat runs, not every such curve was filed as active; further: nearly all actives have a fitted effect of over 40% in size)
Method in brief: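 Readout: fluorescence intensity from CellTiter-Fluor after 30 min at 37 C/5% CO2. Preceded by 17.5 h treatment of PGC/ERR cells with DMSO-dissolved compounds, added 6 h post-seeding.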

[8] = target: Thyrotropin receptor (Homo sapiens) (UniProt P16473); test: qHTS assay to identify small molecule agonists of the thyroid stimulating hormone receptor (TSHR) signaling pathway (AID 1224843; calls by dose curve; further: nearly all actives have a fitted effect of over 45% in size; further: potency means the concentration at half of the fitted maximal effect)
Chain of Thyrotropin receptor (Homo sapiens) (P16473 whole entry, looked up): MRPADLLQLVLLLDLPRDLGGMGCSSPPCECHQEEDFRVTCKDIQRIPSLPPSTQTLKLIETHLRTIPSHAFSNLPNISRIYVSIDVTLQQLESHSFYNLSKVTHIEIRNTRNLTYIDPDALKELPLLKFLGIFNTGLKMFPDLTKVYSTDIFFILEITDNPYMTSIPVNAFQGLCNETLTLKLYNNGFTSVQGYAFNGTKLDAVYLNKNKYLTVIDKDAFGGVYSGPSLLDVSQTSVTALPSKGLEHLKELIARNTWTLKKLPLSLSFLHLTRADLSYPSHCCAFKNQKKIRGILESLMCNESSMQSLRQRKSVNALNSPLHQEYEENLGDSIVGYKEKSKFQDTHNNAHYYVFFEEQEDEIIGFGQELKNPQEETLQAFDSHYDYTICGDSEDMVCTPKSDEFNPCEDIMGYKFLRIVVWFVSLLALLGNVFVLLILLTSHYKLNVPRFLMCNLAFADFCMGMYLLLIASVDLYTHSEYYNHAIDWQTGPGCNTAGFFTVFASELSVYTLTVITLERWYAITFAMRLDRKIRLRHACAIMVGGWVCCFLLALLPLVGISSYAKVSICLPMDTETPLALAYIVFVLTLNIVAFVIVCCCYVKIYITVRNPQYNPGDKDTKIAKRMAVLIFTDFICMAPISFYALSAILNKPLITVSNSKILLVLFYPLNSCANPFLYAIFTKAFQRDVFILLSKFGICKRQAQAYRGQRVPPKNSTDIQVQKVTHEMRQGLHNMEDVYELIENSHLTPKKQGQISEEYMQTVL
Method in brief: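 Using 15 concentrations per compound in triplicate, cAMP production was monitored in TSHR-HEK293 cells after 30 min compound incubation at RT; HTRF reagents followed, with fluorescence intensity recorded after 1 h.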

[9] = qHTS assay to identify small molecule agonists of the hypoxia (HIF-1) signaling pathway - cell viability counter screen (AID 1224844; calls by dose curve; further: nearly all actives have a fitted effect of over 50% in size)
Method in brief: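 In this counter screen, HRE-bla ME-180 cell viability after 17 hrs of compound exposure at 37C was read by CellTiter-Glo luminescence, multiplexed with the beta-lactamase reporter measurement.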

[10] = qHTS assay to identify small molecule agonists of H2AX (AID 1224845; active means well fitted activation curve with a large enough effect in the signal ratio in the repeat runs, not every such curve was filed as active; the % refers to the signal ratio)
Method in brief: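 Wild-type CHO-K1 cells plated overnight, then exposed 3 hr at 37C to compounds at 15 concentrations (0.76% DMSO). Lysed, then HTRF anti-pH2AX(S139)-cryptate/anti-H2AX-d2 detection after 24 hr at room temperature; emissions 665 and 620 nm.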

[11] = qHTS assay to identify small molecule agonists of the hypoxia (HIF-1) signaling pathway (AID 1224846; active means well fitted activation curve with a large enough effect in the signal ratio in the repeat runs, not every such curve was filed as active; the % refers to the signal ratio)
Method in brief: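 ME-180 HRE-bla reporter cells; compounds in DMSO, 17 h at 37C; read-out beta-lactamase via CCF4-AM FRET.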

[12] = qHTS RealTime-Glo MT Cell Viability Assay in HEK293 cells - 32 hour (AID 1224868); further: nearly all actives have a fitted effect of over 50% in size; further: potency means the concentration at half of the fitted maximal effect
Method in brief: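 Homogeneous bioluminescent viability format in HEK293 cells (600 cells/well). Following 5 h at 37 C/5% CO2, 23 nL compound was pintooled; the signal was measured repeatedly during 40 h incubation.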

[13] = A CellTox Green Cytotoxicity Assay to monitor cytotoxicity in HEK293 cells - 0 hour (AID 1224869); further: nearly all actives have a fitted effect of over 50% in size
Method in brief: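 Real-time, in one plate: 600 HEK293 cells/well with dead-cell DNA dye, pinned compound after 5 h, 37 C incubation over 40 h; viable cells give no appreciable fluorescence.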

[14] = qHTS assay to identify small molecule antagonists of the estrogen related receptor signaling pathway with the pleiotropic PPARgamma coactivator (PGC) from Tox21 10K library (AID 1224841; call rule not given here; further: actives are mostly falling curves and most rising ones were filed inactive; nearly all actives have a fitted effect of over 50% in size)
Method in brief: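 One-Glo luminescence, measured after half an hour at room temperature, quantified reporter output of PGC/ERR cells. These had been plated at 2,000 per well, incubated 6 h, dosed with compounds in DMSO, then kept 18 h at 37 C.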

[15] = qHTS assay to identify small molecule agonists of the estrogen related receptor signaling pathway with the pleiotropic PPARgamma coactivator (PGC) from Tox21 10K library (AID 1224842); further: nearly all actives have a fitted effect of over 15% in size
Method in brief: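 PGC/ERR reporter cells (NTP line) were seeded 2,000 per well, rested 6 h at 37 C/5% CO2, then pin-dosed with compounds in DMSO for 18 h at 37 C; luciferase read by One-Glo luminescence after 30 min at room temperature.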

[16] = qHTS assay to identify small molecule agonists of the estrogen related receptor (ERR) signaling pathway from Tox21 library (AID 1224849; calls by dose curve; further: nearly all actives have a fitted effect of over 15% in size); conditions: ERR reporter cell line, ONE-Glo luciferase, 18 h; at 92.4 µM (top of the series)
Method in brief: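 Luciferase activity in ERR pathway reporter cells served as the agonist readout; exposure lasted 18 h at 37 C, with ONE-Glo detection after 30 min at room temperature.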

[17] = qHTS RealTime-Glo MT Cell Viability Assay in HepG2 cells - 24 hour (AID 1224867); further: nearly all actives have a fitted effect of over 50% in size
Method in brief: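 Cell number in HepG2 cultures estimated from NanoLuc luminescence generated by metabolic reduction of a prosubstrate by living cells. The homogeneous, nonlytic format allowed repeated reads at 0, 8, 16, 24, 32 and 40 h of compound exposure.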

[18] = qHTS assay to identify small molecule agonists of H2AX - cell viability counter screen (AID 1224847; calls by dose curve; further: top concentration of the series differs between compounds; nearly all actives have a fitted effect of over 30% in size)
Method in brief: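 Compounds tested at 15 concentrations were incubated 3 hr at 37C with wild-type CHO-K1 cells; cellular ATP-based luminescence (CellTiter-Glo) indicated viability.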

[19] = qHTS assay to identify small molecule antagonists of the estrogen related receptor (ERR) signaling pathway from Tox21 library (AID 1224848); further: nearly all actives have a fitted effect of over 50% in size
Method in brief: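 Tox21 10K compounds in DMSO tested for ERR pathway antagonism in NTP's ERR cell line; 18 h, 37 C exposure; ONE-Glo luminescence.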

SMILES	Potency [1]	Potency [2]	Potency [3]	Potency [4]	Potency [5]	Potency [6]	Potency [7]	Potency [8]	Potency [9]	Potency [10]	outcome [11]	Potency [12]	Potency [13]	Potency [14]	Potency [15]	activity change, positive = activation [16]	Potency [17]	Potency [18]	Potency [19]
Clc1ccc(Cl)c(Cl)c1Cl	inactive	inactive	inactive	inactive	inactive	inactive	inactive	inactive	inactive	inactive	inactive	inactive	inactive						
CCCCOCCO	inactive	inactive	inactive	inactive	inactive	inactive	inactive	inactive	inactive	inactive	inactive	inactive		inactive	inactive	5.31% (inactive) and -0.958% (inactive)	inactive		
CCCCC(CC)COC(=O)/C=C\C(=O)OCC(CC)CCCC (centres undefined)	inactive	inactive	inactive	inactive	inactive	61.1 µM (active)	inactive	inactive	inactive	inactive	inactive	inactive	inactive	inactive	inactive			inactive	
OCC1CCCO1 (centres undefined)	inactive	inactive	inactive		inactive	inactive	inactive		inactive	inactive	inactive	inactive					inactive		
C=C1C2CCC(C2)C1(C)C (centres undefined)	inactive		inactive	inactive	inactive	inactive	inactive	inactive	inactive	inactive	inactive	inactive	inactive	inactive	inactive		inactive	inactive	
NC(=O)NNc1ccccc1	inactive		inactive	inactive	inactive	inactive	inactive	inactive	inactive	inactive	inactive	inactive	inactive				inactive	inactive	
Cc1ccc(N)c(S(=O)(=O)O)c1	inactive	inactive	inactive				inactive	inactive	inactive	inactive	inactive	inactive	inactive						
C=CC(=O)OCCCCCCCC(C)C	inactive		inactive	inactive	inactive	inactive	inactive	inactive		inactive	inactive	inactive	inactive					inactive	
O=S(=O)(O)CCS	inactive		inactive	inactive	inactive	inactive	inactive	inactive	inactive	inactive	inactive	inactive	inactive	inactive	inactive		inactive	inactive	
Oc1ccc2ccccc2c1N=Nc1ccccc1	27.3 µM (active)	12.6 µM (active) and 22.4 µM (active)	48.5 µM (active) and 30.6 µM (active)		inactive	30.6 µM (active) and 21.7 µM (active)		inactive	inactive	inactive	inactive	inactive	inactive				inactive		
CN(CCOc1ccc(CC2SC(=O)NC2=O)cc1)c1ccccn1 (centres undefined)	inactive	70.6 µM (active) and inactive	inactive		inactive	inactive	inactive	inactive	inactive	inactive	inactive	inactive	inactive				inactive	inactive	
CCCCC(CC)C(=O)OCCOCCOCCOC(=O)C(CC)CCCC (centres undefined)	inactive	inactive	inactive		inactive	inactive	inactive			inactive	inactive			inactive	inactive		inactive		
O=S(=O)(O)c1cc(S(=O)(=O)O)c2c(N=Nc3ccccc3)c(O)ccc2c1	54.7 µM (active) and 34.4 µM (active)	inactive			inactive	inactive		inactive	inactive		inactive	inactive	inactive				inactive		
CCOC(=O)[C@H](CCc1ccccc1)N[C@@H](C)C(=O)N1Cc2ccccc2C[C@H]1C(=O)O	inactive		inactive	inactive	inactive	inactive	inactive		inactive	inactive	inactive	inactive	inactive	inactive	inactive		inactive	inactive	
COCC(=O)O	inactive	inactive	inactive	inactive			inactive	inactive	inactive	inactive	inactive	inactive	inactive					inactive	
O=[N+]([O-])c1cccc(Cl)c1	inactive	inactive	inactive				inactive	6.74 µM (active) and inactive	inactive	inactive	inactive	inactive	inactive	inactive	inactive	8.37% (inactive) and -4.75% (inactive)	inactive	inactive	inactive
CCC(C)C=O (centres undefined)	inactive	inactive	inactive		inactive	inactive	inactive	4.32 µM (active) and inactive		inactive	inactive	inactive and 3.47 µM (active)	inactive				inactive		
O=[N+]([O-])c1cc(N(CCO)CCO)ccc1NCCO	48.5 µM (active)	28.2 µM (active) and 39.9 µM (active)					inactive		inactive		inactive	inactive	inactive				inactive		
C=C(C)C(=O)OCCC[Si](OC)(OC)OC	inactive	inactive	inactive	inactive			inactive	inactive		inactive	inactive	inactive					inactive		

— PubChem BioAssay (Tox21)
